The record followed here is ChEMBL document CHEMBL2218924, “A broad activity screen in support of a chemogenomic map for kinase signalling research and drug discovery” (Biochem J, 2013).

Assay [1] addresses Tyrosine-protein kinase SYK (Homo sapiens) (UniProt P43405). The conditions noted are these: at 10 µM.
Assay [2] concerns the target T1, Mitogen-activated protein kinase kinase kinase 7 (Homo sapiens) (UniProt O43318).
T1 sequence (whole entry): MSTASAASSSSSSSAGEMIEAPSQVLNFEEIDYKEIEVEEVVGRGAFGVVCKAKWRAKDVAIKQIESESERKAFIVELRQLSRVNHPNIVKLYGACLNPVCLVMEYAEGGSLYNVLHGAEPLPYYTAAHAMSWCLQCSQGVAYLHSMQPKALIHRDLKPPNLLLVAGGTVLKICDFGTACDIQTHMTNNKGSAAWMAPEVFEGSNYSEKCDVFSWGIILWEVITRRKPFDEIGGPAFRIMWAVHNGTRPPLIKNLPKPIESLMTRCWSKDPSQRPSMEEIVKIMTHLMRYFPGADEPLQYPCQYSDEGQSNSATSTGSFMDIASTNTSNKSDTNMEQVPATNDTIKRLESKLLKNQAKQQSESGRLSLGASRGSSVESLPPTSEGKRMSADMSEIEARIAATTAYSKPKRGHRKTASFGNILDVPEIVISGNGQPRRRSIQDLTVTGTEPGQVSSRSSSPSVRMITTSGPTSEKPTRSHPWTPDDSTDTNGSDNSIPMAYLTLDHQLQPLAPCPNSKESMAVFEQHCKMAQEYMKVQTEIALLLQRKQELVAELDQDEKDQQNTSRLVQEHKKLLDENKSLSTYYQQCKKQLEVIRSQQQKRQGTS
The conditions noted are these: at 1 µM.

For assay [3], the target named is T1, Mitogen-activated protein kinase kinase kinase 7 (Homo sapiens). Particulars: at 10 µM.
In assay [4] the target is T2, Serine/threonine-protein kinase TAO2 (Homo sapiens) (UniProt Q9UL54).
T2 sequence (whole entry): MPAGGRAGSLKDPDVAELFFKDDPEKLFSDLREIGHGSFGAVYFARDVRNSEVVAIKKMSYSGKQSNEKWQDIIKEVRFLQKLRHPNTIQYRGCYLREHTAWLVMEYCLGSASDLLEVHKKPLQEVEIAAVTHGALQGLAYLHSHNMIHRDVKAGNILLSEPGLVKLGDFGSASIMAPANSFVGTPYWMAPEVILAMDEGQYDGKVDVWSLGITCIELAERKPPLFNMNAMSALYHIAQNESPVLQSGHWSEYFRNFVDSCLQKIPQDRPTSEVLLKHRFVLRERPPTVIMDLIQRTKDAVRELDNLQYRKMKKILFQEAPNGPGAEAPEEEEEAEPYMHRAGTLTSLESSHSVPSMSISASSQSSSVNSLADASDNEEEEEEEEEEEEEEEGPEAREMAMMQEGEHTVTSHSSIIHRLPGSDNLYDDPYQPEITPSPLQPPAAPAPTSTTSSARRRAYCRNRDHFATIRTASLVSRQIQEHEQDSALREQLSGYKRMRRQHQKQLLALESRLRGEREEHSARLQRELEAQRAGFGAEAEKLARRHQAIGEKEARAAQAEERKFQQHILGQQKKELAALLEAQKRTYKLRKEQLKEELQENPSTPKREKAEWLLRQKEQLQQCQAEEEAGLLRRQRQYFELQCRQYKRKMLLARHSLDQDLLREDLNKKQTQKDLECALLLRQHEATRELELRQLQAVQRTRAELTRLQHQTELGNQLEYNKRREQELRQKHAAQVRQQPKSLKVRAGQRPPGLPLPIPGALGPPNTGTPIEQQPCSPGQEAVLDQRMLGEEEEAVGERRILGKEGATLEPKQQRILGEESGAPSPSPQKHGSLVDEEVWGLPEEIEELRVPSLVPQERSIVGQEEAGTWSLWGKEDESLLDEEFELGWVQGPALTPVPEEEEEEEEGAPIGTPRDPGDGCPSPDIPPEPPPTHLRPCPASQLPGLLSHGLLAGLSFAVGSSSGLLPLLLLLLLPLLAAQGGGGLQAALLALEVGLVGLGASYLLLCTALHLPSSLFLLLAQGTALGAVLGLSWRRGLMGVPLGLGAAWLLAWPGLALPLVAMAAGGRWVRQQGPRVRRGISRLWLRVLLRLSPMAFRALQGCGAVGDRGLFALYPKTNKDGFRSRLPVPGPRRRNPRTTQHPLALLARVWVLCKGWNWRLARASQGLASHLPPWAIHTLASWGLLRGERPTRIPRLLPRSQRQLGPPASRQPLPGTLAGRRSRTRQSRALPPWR
The conditions noted are these: at 10 µM.

Assay [5] has as its target T3, Serine/threonine-protein kinase TAO3 (Homo sapiens) (UniProt Q9H2K8).
T3 sequence (whole entry): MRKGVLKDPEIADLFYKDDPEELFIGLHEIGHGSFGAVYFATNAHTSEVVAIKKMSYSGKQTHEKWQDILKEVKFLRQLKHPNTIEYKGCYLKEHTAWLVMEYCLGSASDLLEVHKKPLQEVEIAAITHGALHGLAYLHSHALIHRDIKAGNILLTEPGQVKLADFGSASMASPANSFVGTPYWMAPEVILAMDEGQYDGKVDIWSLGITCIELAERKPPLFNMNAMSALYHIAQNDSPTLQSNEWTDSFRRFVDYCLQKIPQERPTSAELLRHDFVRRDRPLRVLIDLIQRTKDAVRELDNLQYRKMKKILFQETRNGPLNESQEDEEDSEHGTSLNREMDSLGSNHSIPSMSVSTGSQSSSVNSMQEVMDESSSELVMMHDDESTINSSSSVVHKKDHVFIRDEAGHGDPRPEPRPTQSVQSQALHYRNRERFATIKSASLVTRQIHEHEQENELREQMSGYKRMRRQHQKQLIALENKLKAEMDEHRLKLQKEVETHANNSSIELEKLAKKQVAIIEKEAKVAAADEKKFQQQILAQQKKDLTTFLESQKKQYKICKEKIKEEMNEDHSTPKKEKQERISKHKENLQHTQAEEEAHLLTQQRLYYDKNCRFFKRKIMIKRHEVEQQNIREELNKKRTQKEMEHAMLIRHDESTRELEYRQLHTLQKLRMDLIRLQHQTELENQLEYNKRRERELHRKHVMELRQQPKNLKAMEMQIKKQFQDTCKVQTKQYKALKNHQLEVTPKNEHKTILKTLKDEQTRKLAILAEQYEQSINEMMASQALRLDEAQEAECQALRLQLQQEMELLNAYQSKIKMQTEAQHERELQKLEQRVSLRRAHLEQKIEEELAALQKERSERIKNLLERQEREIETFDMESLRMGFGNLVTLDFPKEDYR
The conditions noted are these: at 1 µM.

For assay [6], the target named is T3, Serine/threonine-protein kinase TAO3 (Homo sapiens). The conditions noted are these: at 10 µM.
For assay [7], the target named is T4, Serine/threonine-protein kinase TBK1 (Homo sapiens) (UniProt Q9UHD2).
T4 sequence (whole entry): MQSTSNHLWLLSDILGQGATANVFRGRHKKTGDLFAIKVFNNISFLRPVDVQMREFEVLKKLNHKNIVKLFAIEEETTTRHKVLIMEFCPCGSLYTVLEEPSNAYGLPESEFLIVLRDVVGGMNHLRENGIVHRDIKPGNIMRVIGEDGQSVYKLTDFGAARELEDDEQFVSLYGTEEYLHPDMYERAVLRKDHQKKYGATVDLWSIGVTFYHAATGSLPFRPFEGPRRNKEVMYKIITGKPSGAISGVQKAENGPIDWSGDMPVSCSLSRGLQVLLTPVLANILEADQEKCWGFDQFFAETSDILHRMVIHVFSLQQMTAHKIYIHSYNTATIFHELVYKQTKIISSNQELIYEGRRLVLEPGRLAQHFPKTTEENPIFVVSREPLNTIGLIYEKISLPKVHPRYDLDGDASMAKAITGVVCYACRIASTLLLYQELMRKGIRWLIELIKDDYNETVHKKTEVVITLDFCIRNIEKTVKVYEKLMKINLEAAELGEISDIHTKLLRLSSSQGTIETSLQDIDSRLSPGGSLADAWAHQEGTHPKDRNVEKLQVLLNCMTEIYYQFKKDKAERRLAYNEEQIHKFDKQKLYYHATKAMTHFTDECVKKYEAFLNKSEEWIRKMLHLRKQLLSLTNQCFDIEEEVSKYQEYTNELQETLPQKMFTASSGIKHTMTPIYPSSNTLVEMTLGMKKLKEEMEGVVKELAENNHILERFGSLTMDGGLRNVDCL
The conditions noted are these: at 1 µM.

The target of assay [8] is T4, Serine/threonine-protein kinase TBK1 (Homo sapiens). Particulars: at 10 µM.
Assay [9] addresses T5, TGF-beta receptor type-1 (Homo sapiens) (UniProt P36897).
T5 sequence (whole entry): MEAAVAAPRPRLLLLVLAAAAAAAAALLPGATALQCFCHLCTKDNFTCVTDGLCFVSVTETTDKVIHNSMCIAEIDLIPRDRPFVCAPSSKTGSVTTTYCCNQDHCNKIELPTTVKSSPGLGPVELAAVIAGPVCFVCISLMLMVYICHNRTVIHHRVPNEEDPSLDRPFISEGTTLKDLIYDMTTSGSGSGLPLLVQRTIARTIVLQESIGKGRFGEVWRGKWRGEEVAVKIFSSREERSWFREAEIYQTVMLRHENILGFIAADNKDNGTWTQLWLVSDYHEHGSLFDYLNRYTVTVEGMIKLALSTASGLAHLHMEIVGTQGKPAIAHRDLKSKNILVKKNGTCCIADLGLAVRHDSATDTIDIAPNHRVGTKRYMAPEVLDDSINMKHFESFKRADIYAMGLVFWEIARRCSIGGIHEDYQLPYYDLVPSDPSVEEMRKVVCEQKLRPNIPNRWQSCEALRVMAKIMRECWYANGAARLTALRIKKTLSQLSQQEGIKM
The conditions noted are these: at 1 µM.

The target in assay [10] is T5, TGF-beta receptor type-1 (Homo sapiens). Particulars: at 10 µM.
For assay [11], the target named is T6, Serine/threonine-protein kinase TAO1 (Homo sapiens) (UniProt Q7L7X3).
T6 sequence (whole entry): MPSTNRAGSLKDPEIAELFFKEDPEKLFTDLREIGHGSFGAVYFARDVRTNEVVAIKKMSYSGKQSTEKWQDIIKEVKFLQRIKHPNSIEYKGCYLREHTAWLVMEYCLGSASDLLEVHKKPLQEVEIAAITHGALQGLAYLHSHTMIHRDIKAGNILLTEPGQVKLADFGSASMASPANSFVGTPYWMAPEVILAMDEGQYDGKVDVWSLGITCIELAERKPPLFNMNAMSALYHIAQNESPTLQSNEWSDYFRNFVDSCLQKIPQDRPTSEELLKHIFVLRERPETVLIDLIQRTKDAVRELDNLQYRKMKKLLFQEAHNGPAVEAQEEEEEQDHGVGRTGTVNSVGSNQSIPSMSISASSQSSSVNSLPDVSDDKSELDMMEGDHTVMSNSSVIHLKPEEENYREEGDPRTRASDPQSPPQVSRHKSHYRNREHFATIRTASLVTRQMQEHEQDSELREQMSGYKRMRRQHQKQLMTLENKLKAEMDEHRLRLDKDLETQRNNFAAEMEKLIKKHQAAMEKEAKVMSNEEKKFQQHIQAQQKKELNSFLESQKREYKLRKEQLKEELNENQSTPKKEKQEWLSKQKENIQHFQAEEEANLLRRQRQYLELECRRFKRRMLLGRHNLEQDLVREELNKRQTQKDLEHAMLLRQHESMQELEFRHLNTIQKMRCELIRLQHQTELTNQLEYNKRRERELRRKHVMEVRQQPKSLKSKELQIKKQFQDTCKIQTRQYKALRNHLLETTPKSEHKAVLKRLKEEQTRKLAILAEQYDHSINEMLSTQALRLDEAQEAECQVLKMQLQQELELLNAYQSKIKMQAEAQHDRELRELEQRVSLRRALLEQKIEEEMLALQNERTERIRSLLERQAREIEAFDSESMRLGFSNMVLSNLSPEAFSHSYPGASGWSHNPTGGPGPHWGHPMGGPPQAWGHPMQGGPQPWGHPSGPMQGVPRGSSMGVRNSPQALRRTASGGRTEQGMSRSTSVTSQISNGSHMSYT
Particulars: at 10 µM.

For assay [12], the target named is Insulin-like growth factor 1 receptor (Homo sapiens) (UniProt P08069). The conditions noted are these: at 1 µM.
Chain of Insulin-like growth factor 1 receptor (Homo sapiens) (P08069 31-736 limits assumed): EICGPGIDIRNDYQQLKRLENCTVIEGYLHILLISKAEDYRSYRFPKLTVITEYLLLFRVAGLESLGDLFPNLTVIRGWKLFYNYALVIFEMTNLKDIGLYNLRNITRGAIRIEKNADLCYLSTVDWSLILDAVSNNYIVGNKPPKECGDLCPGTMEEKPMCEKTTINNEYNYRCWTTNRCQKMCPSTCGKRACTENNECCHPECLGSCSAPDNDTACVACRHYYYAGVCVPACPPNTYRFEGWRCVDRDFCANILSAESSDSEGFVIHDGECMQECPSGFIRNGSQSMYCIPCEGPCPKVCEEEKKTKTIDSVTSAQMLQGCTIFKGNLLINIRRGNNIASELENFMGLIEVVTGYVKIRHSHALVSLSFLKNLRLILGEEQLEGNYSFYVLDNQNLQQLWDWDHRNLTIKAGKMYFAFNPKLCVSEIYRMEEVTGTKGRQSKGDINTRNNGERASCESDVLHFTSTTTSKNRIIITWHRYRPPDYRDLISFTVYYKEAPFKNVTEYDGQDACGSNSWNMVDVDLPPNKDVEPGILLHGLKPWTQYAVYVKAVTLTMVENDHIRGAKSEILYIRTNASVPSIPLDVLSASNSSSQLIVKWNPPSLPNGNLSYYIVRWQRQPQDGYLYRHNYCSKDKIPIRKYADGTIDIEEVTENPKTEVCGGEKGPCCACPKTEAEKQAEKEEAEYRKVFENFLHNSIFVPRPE
Chain of Insulin-like growth factor 1 receptor (Homo sapiens) (P08069 741-1367 limits assumed): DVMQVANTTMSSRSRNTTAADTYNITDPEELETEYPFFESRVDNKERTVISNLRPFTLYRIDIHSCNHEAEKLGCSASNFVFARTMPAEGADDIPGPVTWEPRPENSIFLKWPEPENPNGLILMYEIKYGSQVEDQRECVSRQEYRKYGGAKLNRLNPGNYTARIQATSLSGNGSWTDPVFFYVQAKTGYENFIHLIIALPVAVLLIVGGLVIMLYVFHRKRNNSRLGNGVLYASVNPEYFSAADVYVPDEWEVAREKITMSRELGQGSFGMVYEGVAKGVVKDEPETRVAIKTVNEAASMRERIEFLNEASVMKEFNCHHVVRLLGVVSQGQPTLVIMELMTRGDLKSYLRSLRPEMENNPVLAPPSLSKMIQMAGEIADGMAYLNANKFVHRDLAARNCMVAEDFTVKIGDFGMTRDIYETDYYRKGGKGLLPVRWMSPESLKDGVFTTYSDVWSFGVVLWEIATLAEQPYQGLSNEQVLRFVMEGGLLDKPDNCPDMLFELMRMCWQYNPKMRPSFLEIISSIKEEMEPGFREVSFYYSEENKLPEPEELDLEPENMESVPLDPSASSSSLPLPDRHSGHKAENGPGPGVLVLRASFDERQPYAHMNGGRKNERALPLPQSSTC
The target is the same in assay [13]. The conditions noted are these: at 10 µM.
The target of assay [14] is T7, Inhibitor of nuclear factor kappa-B kinase subunit alpha (Homo sapiens) (UniProt O15111).
T7 sequence (whole entry): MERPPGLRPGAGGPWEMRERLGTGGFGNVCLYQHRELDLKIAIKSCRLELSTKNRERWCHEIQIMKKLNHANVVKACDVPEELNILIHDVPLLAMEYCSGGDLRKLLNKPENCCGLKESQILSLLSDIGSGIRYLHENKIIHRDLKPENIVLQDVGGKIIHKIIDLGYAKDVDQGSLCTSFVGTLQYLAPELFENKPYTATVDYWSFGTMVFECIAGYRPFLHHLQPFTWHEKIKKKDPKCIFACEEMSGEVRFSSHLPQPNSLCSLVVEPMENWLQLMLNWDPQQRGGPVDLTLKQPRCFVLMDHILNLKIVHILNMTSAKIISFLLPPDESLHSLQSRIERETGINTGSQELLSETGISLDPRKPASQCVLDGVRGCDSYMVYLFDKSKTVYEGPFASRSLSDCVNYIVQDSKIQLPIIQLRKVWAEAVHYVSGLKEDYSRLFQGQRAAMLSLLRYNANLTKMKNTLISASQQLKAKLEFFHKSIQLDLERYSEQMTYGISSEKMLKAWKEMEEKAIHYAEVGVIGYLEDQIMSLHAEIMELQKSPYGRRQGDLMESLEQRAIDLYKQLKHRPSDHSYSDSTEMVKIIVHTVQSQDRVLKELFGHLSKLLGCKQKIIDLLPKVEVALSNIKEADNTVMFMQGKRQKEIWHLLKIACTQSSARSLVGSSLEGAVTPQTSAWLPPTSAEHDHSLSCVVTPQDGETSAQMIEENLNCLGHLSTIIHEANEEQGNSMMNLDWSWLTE
Particulars: at 1 µM.

The target in assay [15] is T7, Inhibitor of nuclear factor kappa-B kinase subunit alpha (Homo sapiens). The conditions noted are these: at 10 µM.
In assay [16] the target is Insulin receptor (Homo sapiens) (UniProt P06213). The conditions noted are these: at 1 µM.
Chain of Insulin receptor (Homo sapiens) (P06213 28-758 limits assumed): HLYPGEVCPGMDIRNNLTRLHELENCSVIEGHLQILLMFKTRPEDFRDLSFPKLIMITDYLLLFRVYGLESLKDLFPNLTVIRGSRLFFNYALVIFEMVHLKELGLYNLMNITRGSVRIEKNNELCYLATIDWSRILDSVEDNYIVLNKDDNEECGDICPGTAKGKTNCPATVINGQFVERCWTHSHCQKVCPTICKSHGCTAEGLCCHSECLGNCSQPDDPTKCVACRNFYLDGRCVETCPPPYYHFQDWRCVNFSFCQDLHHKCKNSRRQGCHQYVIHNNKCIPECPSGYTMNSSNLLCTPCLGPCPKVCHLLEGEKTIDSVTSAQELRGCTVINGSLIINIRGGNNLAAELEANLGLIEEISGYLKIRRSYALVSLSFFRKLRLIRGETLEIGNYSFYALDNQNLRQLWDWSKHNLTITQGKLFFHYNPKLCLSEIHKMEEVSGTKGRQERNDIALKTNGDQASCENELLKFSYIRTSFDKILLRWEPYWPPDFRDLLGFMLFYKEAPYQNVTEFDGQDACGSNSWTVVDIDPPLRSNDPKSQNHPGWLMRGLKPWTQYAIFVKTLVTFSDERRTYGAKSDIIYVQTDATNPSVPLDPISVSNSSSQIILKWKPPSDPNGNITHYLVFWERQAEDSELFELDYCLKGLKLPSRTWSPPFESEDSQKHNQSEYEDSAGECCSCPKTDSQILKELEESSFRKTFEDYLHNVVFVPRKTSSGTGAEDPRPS
Chain of Insulin receptor (Homo sapiens) (P06213 763-1382 limits assumed): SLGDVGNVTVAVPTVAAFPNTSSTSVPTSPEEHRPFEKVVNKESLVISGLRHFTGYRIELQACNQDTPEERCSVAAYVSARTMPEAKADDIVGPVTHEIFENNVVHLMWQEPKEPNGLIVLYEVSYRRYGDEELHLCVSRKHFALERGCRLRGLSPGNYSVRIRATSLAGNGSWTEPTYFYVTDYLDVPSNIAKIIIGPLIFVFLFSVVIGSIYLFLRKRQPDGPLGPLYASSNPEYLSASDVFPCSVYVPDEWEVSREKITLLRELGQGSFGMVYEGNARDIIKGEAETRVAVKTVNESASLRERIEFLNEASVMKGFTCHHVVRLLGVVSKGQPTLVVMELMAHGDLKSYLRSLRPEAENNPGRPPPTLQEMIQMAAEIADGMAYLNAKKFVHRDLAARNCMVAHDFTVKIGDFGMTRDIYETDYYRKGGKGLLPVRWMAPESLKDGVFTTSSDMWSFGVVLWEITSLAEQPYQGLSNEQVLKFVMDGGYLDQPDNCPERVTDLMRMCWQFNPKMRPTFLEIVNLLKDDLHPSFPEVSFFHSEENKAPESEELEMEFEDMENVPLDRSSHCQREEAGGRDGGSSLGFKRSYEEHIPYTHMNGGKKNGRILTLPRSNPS

Take `COc1ccc(Cl)cc1NC(=O)Nc1cc(C)nc2ccccc12`: the residual activity in assay [1] is 88%; in [2], 98%; in [3], 95%; in assay [4], 85%; in assay [5], 95%; in assay [6] it was 83%. Besides, the residual activity in assay [7] was determined as 78%; in assay [8], 69%; in assay [9], 86%; in [10], 94%.

On to `COc1ccc2c(c1)c(C1=C(c3c[nH]c4ccccc34)C(=O)NC1=O)cn2CCCN(C)C`, for which the residual activity was found to be 69% in assay [1]; 82% in [2]; 53% in assay [3]; 33% in [11]; 28% in [4]; 82% in assay [5]. Moreover, the residual activity in assay [6] was found to be 37%; in [7], 59%; in assay [8] it was 24%; in assay [9], 69%; in [10], 49%; in assay [12], 101%. Further, the residual activity in assay [13] came to 82%; in assay [14], 80%; in assay [15], 64%; in assay [16] it was 100%.
